From PubChem BioAssay come the findings set out here.

The subject of assay [1] is TRPC4 beta (transient receptor potential cation channel C4), mouse. The experiment in a line: activators of mouse TRPC4 channel, confirmation, cell-based, Fluo4 calcium, HEK293 TRPC4beta/mu-opioid, duplicates, 10 µM (AID 2426;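 active = fluorescence ratio normalized to control raised more than 50% in primary screen plus both repeat runs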;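 for activation: percent rise of integrated ratio over buffer wells lacking compound which define 0%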). Conditions: Fluo4 calcium fluorescence, at 10 µM; hits give high values.
Assay [2] deals with transient receptor potential cation channel C4 beta (TRPC4), mouse. The experiment in a line: activators of mouse TRPC4 channel, confirmation, cell-based, second round, Fluo4, HEK293 TRPC4beta/mu-opioid, 1 µM (AID 2461;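 active = primary screen active and over 50% activation in each of two duplicate runs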;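 for activation: 0% = wells without test compound as baseline of integrated fluorescence ratio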). Conditions: Fluo4 calcium fluorescence, at 1 µM; hits give high values.
Assay [3] concerns TRPC4 (transient receptor potential cation channel C4 beta), mouse. The experiment in a line: positive allosteric modulators of mouse TRPC4, confirmation, cell-based, second round, Fluo-4, HEK293 TRPC4beta/mu-opioid, 1 µM (AID 2554;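 active = primary screen hit whose fluorescence ratio, in both repeats, exceeds the weak agonist control mean by 3 SD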). Conditions: DAMGO EC20, Fluo-4 calcium flux, at 1 µM; hits give high values.
The test system of assay [4] is TRPC4 beta (transient receptor potential cation channel C4), mouse. The experiment in a line: positive allosteric modulators of mouse TRPC4, confirmation, cell-based, Fluo-4, HEK293 TRPC4beta/mu-opioid (AID 2555;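 active = primary screen hit whose calcium fluorescence ratio, in both repeats, exceeds the weak agonist control mean by 3 SD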). Particulars: DAMGO EC20, Fluo-4 calcium flux, at 10 µM; hits give high values. In general terms: A change in cytosolic calcium serves as a functional read-out for many receptors and channels.

Assay [5] deals with Short transient receptor potential channel 4 (Mus musculus) (UniProt Q9QUQ5). The experiment in a line: inhibitors of mouse TRPC4 channel, confirmation, cell-based, Fluo4, HEK293 TRPC4beta/mu-opioid (AID 2636;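 active = calcium signal cut by more than 3 SD below the full-agonist control yet still positive, in both repeats and the earlier primary screen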). Conditions: DAMGO, Fluo4 calcium flux, at 10 µM; hits give high values.
Assay [6] has the same target. The experiment in a line: inhibitors of mouse TRPC4 channel, confirmation, cell-based, second round, Fluo4, HEK293 TRPC4beta/mu-opioid, 1 µM (AID 2637;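 active = calcium signal ratio cut to more than 3 SD under the fully stimulated control mean yet still positive, in both repeats and the primary screen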). Conditions: Fluo4 calcium flux, DAMGO, at 1 µM; hits give high values.
Assay [7] has the same target. In words: mouse TRPC4 channel activators, dose response, cell-based, HEK293 TRPC4/mu-opioid, Fluo-4 calcium (AID 434937;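 active = primary screen activator hit with a dose response curve and TRPC4 channel activation at any tested dose; inactive = no activation, no dose response, or not a primary hit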).
Assay [8] shares this target. In words: mouse TRPC4 channel inhibitors, dose response, cell-based, HEK293 TRPC4/mu-opioid, Fluo-4 calcium (AID 434942).
Assay [9] has as its target Short transient receptor potential channel 6 (Mus musculus) (UniProt Q61143). In words: inhibition of mouse TRPC6 channel, confirmation, selectivity assay for TRPC4 inhibitor project, cell-based, HEK293, membrane potential dye, duplicate (AID 434948;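 active = active in primary screen and both duplicates, each dropping signal beyond three positive-control SD with fluorescence still positive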). Particulars: HEK293 TRPC6, membrane potential dye fluorescence, at 10 µM, stimulated with maximal-effect acetylcholine; hits give high values.

Assay [10] shares this target. The experiment in a line: activation of mouse TRPC6 channel, confirmation, selectivity assay for TRPC4 activator project, cell-based, HEK293, membrane potential dye, duplicate (AID 434950;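 active = membrane potential signal rise above negative control mean plus 3 SD in both duplicates, also active in the earlier TRPC4 screen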). Particulars: HEK293 TRPC6, membrane potential fluorescence, at 10 µM; hits give high values.
Assay [11] has the same target. In words: TRPC6 potentiation by TRPC4 potentiator hits, confirmation, selectivity assay for TRPC4 potentiator project, HEK293 cells, membrane potential dye, duplicate (AID 434952;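 active = compound raising the membrane signal above positive-control mean plus 3 SD in both repeats, and a primary screen hit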). Conditions: HEK293 TRPC6, membrane potential dye fluorescence, at 10 µM, maximal acetylcholine added after compound; hits give high values.
Assay [12] concerns the target Short transient receptor potential channel 4 (Mus musculus) (UniProt Q9QUQ5). The experiment in a line: calcium flux activators in TRPC4/5HT1a cells, counter-screen for TRPC4 activator project, cell-based, second counter screen, HEK293 TRPC4/5HT1a, Fluo-4 (AID 434977;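 active = calcium signal rise above buffer-control mean plus 5 SD in both duplicates, and also a hit in the primary screen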;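 for activation: plate controls were assay buffer for no effect and maximal serotonin response for full effect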). Particulars: Fluo-4 calcium flux, at 10 µM; hits give high values.
Assay [13] in a line: calcium flux inhibitors in TRPC4/5HT1a cells, confirmation, counter-screen for TRPC4 inhibitor project, cell-based, second counter screen, HEK293 TRPC4/5HT1a, Fluo-4 (AID 434978;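 active = primary screen active whose calcium signal fell more than 3 SD beyond the full-serotonin control mean in both duplicate plates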;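 note: serotonin given first at submaximal then at maximal dose after compound preincubation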). Particulars: Fluo-4 calcium flux, at 10 µM, serotonin added to trigger calcium flux; hits give high values.
Assay [14] relates to TRPC4 (mouse), co-expressed with 5HT1a in HEK293. In words: calcium flux potentiators in TRPC4/5HT1a cells, confirmation, counter-screen for TRPC4 potentiator project, cell-based, second counter screen, HEK293 TRPC4/5HT1a, Fluo-4 (AID 434979;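 active = signal rise over 3 SD above mean of control wells given weak agonist, in both repeats and first screen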). Particulars: Fluo-4 calcium flux, at 10 µM, serotonin added at its EC20 dose; hits give high values.
Assay [15] is described as follows: calcium flux activation in mu-opioid HEK293 cells, confirmation, counter-screen for TRPC4 activator project, cell-based, HEK293 mu-opioid receptor line (AID 449723;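 active = hit in primary screen, with calcium signal over 5 SD above buffer well mean in both duplicates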;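 note: counter screen cells carry the mu-opioid receptor alone and lack TRPC4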). Particulars: Fluo-4 calcium fluorescence, at 10 µM; hits give high values.
Assay [16] can be described thus: calcium flux enhancement in mu-opioid HEK293 cells, confirmation, counter-screen for TRPC4 allosteric potentiator project, cell-based, HEK293 mu-opioid receptor line (AID 449724;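 active = calcium signal rise more than 3 SD above the low-dose agonist control mean, in both duplicate plates and the primary screen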). Conditions: Fluo-4 calcium flux, at 10 µM, compound added before EC20 DAMGO stimulus; hits give high values.
Assay [17] can be described thus: thallium flux activation in parental CHO cells, counter-screen for KCNQ1 potentiator project (AID 493006;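 active = duplicate-averaged activation above buffer control mean plus 5 SD of those controls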;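 note: fluorescence ratio of max minus min over baseline after K+ and Tl+ depolarization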). Particulars: parental CHO-K1 cells, FluxOR thallium flux, at 10 µM; hits give high values. A general note: The purpose of a counterscreen is to sort out artefacts and off-target activity.
For assay [18], the target named is Potassium voltage-gated channel subfamily KQT member 1 (Homo sapiens) (UniProt P51787). In words: KCNQ1 potassium channel potentiators, confirmation, FluxOR thallium flux, CHO cells, duplicates (AID 493007;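 active = potentiation averaged over duplicate wells exceeding buffer-only control mean by more than 3 SD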;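 note: 0% = buffer-only wells and 100% = R-L3 activator control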). Particulars: KCNQ1 cell line, FluxOR thallium flux fluorescence, at 10 µM; hits give high values, % of reference activator effect, buffer zero.
Assay [19] concerns the target Potassium voltage-gated channel subfamily KQT member 2 (Rattus norvegicus) (UniProt O88943). In words: rat KCNQ2 channel potentiation, selectivity assay for KCNQ1 potentiator project, KCNQ2-CHO-K1 cells (AID 493009;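 active = mean duplicate potentiation above the buffer control mean plus 5 SD of buffer wells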;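 note: assay conditions were tuned for KCNQ1 rather than KCNQ2 modulators; signal is max minus min fluorescence divided by baseline after thallium stimulus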). Conditions: FluxOR thallium flux fluorescence, at 10 µM; hits give high values, scaled: buffer 0, activator control 100.
Assay [20] addresses Short transient receptor potential channel 4 (Mus musculus) (UniProt Q9QUQ5). In words: TRPC4 positive allosteric modulators, dose response, cell-based, HEK293 TRPC4/mu-opioid, Fluo-4 calcium, EC20 DAMGO (AID 434941;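 active = earlier screen potentiator hit that boosts the TRPC4 ion channel at some dose, with a dose response; inactive = no potentiation, no dose response, or not a prior hit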;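 note: calcium entry triggered by an EC20 dose of DAMGO at the co-expressed mu-opioid receptor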).

For some of these results: Measured potencies and affinities stand elsewhere. The source made the active and inactive calls.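 Rule for the calls, unless noted: active = primary screen inhibitor hit that blocks the TRPC4 channel at some tested dose, yielding a dose curve; inactive = the rest.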

Sequence of Short transient receptor potential channel 4 (Mus musculus) (Q9QUQ5 whole entry, looked up): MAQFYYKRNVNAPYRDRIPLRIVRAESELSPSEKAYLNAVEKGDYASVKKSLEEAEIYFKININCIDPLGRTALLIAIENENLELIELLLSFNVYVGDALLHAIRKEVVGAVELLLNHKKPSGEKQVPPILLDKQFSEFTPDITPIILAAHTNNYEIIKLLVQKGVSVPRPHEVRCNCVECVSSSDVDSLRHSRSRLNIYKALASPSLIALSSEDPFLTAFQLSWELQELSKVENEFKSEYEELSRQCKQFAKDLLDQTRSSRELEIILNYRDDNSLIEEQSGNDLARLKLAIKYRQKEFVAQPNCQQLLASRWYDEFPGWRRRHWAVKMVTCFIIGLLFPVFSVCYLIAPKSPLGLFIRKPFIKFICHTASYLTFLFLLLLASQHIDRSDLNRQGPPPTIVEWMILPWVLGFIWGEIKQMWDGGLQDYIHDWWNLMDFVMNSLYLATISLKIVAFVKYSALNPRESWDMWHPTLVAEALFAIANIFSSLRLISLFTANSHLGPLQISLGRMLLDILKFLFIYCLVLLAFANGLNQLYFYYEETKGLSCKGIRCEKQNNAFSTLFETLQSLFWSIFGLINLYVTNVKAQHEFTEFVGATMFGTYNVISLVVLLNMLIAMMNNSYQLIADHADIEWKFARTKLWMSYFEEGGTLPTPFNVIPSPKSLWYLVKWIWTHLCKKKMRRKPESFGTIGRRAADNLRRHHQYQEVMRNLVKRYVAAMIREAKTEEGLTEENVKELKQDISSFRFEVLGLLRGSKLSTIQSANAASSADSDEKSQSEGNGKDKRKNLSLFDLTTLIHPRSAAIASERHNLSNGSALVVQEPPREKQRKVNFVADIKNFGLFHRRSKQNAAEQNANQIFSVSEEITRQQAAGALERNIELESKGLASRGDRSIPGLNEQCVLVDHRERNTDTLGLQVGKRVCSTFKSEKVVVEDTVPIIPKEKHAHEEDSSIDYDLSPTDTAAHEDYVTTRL
Sequence of Short transient receptor potential channel 6 (Mus musculus) (Q61143 whole entry, looked up): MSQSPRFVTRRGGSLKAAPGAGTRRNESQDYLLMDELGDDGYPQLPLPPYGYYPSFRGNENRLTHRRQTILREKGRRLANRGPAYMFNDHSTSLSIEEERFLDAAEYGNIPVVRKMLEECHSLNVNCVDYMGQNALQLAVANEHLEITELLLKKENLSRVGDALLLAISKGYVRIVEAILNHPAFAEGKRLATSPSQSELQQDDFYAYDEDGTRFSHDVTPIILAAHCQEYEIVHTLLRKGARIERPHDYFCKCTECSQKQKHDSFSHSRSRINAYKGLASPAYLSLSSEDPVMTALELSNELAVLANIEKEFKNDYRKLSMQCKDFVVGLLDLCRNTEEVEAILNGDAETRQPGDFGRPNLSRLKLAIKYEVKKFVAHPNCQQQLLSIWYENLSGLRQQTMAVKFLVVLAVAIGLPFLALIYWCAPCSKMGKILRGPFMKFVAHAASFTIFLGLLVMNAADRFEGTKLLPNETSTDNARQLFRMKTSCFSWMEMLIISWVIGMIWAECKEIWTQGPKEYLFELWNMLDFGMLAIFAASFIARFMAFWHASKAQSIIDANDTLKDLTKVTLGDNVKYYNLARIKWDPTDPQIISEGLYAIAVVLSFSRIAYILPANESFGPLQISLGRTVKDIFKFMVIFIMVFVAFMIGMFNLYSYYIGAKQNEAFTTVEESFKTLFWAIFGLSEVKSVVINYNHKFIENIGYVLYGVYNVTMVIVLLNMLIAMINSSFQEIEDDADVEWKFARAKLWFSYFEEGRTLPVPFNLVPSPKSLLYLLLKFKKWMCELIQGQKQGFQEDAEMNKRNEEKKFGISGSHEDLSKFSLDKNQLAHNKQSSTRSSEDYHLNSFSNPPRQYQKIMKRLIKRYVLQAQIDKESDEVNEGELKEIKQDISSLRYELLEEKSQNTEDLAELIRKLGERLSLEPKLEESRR
Sequence of Potassium voltage-gated channel subfamily KQT member 2 (Rattus norvegicus) (O88943 whole entry, looked up): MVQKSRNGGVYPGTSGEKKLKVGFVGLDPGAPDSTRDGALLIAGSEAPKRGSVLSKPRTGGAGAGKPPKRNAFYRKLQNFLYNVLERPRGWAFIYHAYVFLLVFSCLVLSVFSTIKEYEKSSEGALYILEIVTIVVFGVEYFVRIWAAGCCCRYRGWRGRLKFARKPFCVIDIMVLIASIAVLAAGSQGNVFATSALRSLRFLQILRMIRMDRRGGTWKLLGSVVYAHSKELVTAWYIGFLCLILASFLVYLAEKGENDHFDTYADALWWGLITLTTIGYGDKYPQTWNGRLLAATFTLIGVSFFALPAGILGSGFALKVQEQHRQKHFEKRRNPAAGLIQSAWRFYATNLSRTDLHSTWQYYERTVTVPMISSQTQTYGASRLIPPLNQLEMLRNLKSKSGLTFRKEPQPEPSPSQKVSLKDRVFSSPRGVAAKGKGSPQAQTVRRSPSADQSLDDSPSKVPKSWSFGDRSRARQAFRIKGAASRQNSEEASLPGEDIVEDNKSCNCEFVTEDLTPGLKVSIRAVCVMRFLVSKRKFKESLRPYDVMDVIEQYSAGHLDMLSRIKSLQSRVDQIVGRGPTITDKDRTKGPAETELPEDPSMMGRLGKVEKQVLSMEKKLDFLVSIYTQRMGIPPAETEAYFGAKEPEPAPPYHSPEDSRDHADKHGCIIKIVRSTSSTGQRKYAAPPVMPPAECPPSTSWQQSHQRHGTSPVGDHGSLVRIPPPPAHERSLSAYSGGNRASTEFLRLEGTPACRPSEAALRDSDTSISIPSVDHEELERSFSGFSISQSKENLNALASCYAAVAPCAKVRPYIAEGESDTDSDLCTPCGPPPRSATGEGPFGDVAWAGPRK
Sequence of Potassium voltage-gated channel subfamily KQT member 1 (Homo sapiens) (P51787 whole entry, looked up): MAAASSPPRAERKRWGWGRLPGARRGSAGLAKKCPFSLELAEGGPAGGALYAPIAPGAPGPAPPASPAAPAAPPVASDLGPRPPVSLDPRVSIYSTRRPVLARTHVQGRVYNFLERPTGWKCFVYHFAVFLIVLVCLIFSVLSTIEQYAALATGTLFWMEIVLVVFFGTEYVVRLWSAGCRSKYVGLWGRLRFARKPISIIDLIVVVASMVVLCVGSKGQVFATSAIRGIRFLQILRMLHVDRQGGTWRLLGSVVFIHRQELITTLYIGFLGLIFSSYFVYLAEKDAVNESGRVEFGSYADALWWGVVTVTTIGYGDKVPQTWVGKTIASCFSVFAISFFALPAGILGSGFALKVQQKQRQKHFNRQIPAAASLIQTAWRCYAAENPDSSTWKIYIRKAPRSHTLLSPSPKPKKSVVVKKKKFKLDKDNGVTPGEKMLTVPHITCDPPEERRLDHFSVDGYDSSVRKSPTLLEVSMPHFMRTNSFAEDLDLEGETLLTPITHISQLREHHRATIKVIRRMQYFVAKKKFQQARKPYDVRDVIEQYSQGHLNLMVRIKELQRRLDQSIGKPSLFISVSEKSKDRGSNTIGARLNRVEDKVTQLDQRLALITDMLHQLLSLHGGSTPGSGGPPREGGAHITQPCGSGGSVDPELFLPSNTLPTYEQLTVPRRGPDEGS

In the case of `Cc1cc(C(C)(C)C)c(O)c(C)c1CC1=NCCN1`, the outcome in assay [1], in assay [2], in assay [3], in [5], in assay [6] and in [7] was inactive. The outcome in [8], in assay [9], in [10], in assay [11], in assay [12] and in [13] was inactive. Further, the outcome in assay [14], in [15] and in assay [16] was inactive. Also, the potentiation in assay [4] was 14% (active).
As for `Cc1cccc(/C=N/NC(=O)c2cc(Br)ccc2O)n1`, the result in assay [1], in [2], in assay [5], in assay [6], in [7] and in assay [8] was inactive. The outcome in assay [9], in assay [10], in assay [11], in assay [12], in assay [13] and in assay [15] was inactive. Further, in assay [16], the outcome was inactive. Besides, the potentiation in assay [3] was 24% (active); in [4], 46% (active); in [14] it was 100% (active); in [18], 48% (active); in [19], 182% (active). Further, the activation in assay [17] was 140% (active).
With `CC1CCN(c2nc(Cl)nc(Nc3ccc([N+](=O)[O-])cc3)n2)CC1`, the result in assay [1], in [2], in assay [3], in assay [5], in assay [6] and in [7] was inactive. Also, the result in assay [8], in [9], in assay [10], in assay [11], in [12] and in [13] was inactive. For the same compound, the result in assay [15] and in [16] was inactive. In addition, the figures for the potentiation in assay [4] and in [14] were 15% (active) and 66% (active), respectively.
For the compound `Cc1cccc(/C=N/NC(=O)c2cccc(Cl)c2)n1`, the outcome in assay [1], in [2], in [3], in assay [5], in [6] and in assay [7] was inactive. Moreover, the result in assay [8], in assay [9], in [10], in assay [11], in [12] and in assay [13] was inactive. The result in [15] and in assay [16] was inactive. The potentiation in assay [4] is 79% (active); in assay [14], 83.4% (active).
In the case of `O=C(Nc1ccccc1)C1=C[C@H](C2CCCCC2)C[C@H](OCc2ccc(CO)cc2)O1`, the result in assay [1], in [2], in assay [3], in [5], in assay [6] and in assay [7] was inactive. In addition, the result in assay [8], in [9], in assay [10], in assay [11], in assay [12] and in assay [13] was inactive. Moreover, the outcome in [15] and in [16] was inactive. In addition, the potentiation in [4] was 85% (active); in [14], 124% (active).
For `CCN1CCN(c2ccc(S(=O)(=O)N3CCOCC3)cc2NC(=O)c2ccccc2SC)CC1`, the activation in assay [1] was 316% (active); in assay [2] it was 110% (active); in [12], 81.4% (active). Further, the result in assay [3], in [4], in assay [5], in [6], in [20] and in assay [8] was inactive. Also, the compound was called inactive in assay [9], in assay [10], in assay [11], in assay [13], in [14] and in [15]. The result in [16] was inactive.
For `CNc1nc(N2CCc3ccccc32)ncc1F`, the outcome in [1], in [2], in assay [5], in [6], in assay [7] and in [8] was inactive. Further, the outcome in assay [9], in assay [10], in [11], in [12], in [13] and in assay [15] was inactive. The result in [16] was inactive. The values for the potentiation in [3], in assay [4] and in [14] were 27% (active), 75% (active) and 103% (active), respectively.
